Test results as given in the supplement of paper PMC6555819.

Columns and labels:
Assay in all cases: PBM binding z-score (relative to random genomic background probes); higher = stronger binding; sequences stand for … in GC…GCGATTGACAGCGTAGAATGAAGG
[1] = system: RARb homodimer (NR concentration 270 nM)
Procedure, shortened: (§1)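 For binding z-scores, the reference was random background probes on custom Agilent 4×180K protein-binding microarrays. These arrays were incubated 1 h with ligand-free nuclear receptor dimers in PBS pH 7.4, 2% milk, 0.02% Triton X-100, 1 mM DTT, 0.2 mg/mL BSA and 0.4 mg/ml salmon testes DNA. Fluorescence was scanned after antibody detection of each partner (one per run) and regression-normalized.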

[2] = system: RARg:RXRa (NR concentration 270 nM, RXRa partner concentration 90 nM)
Procedure, shortened: as §1

[3] = system: RARg homodimer (NR concentration 270 nM)
Procedure, shortened: as §1

[4] = system: RXRa DBDmut IVT, anti-RXR (DBD mutation: RXRa K156A/R161A, NR concentration 90 nM)
Procedure, shortened: as §1

[5] = system: RXRa homodimer (NR concentration 180 nM)
Procedure, shortened: as §1

[6] = system: THRa:RXRa (NR concentration 90 nM, RXRa partner concentration 90 nM)
Procedure, shortened: as §1

[7] = system: THRa homodimer (NR concentration 90 nM)
Procedure, shortened: as §1

[8] = system: VDR homodimer (NR concentration 270 nM)
Procedure, shortened: as §1

Row | Sequence | PBM binding z-score [1] | PBM binding z-score [2] | PBM binding z-score [3] | PBM binding z-score [4] | PBM binding z-score [5] | PBM binding z-score [6] | PBM binding z-score [7] | PBM binding z-score [8]
1 | CGAACTAGGTCACCAGGACTGTGAAGAGGTTGGA | 3.39 | 4.54 | 5.16 | 1.46 | 3.6 | 3.24 | 1.3 | 0.447
2 | TAGCCTAGGTCATTCAGGGGCTAGTATAGAAAGC | 2.84 | 4.98 | 4.16 | 1.94 | 2.89 | 3.74 | 0.0111 | 0.805
3 | ATCGAAAGGTCGTGAGGTGACTATACAGAAAGGC | 3.07 | 4.7 | 3.57 | 1.29 | 5.22 | 3.87 | 1.85 | 0.91
4 | CGTCAAAGTTCATGGTAACGTAACAGAAAGCAGC | 4.04 | 5.3 | 5.92 | 4.79 | 4.53 | 1.98 | -0.212 | 4.64
5 | TCGAGTTGGTTACGGGGGCATTCAGGGATGAAGA | 1.6 | 2.49 | 1.71 | 2.61 | 1.89 | 3.74 | 1.87 | 4.57
6 | CGAACTAGGTCACAAGGACAGTGAAGAGGTTGGA | 3.36 | 4.24 | 4.8 | 1.32 | 3.1 | 3.33 | 1.7 | 0.816
7 | ATATGTAGGTCAGCTGGGGTCATTCAGACTAGGC | 5.26 | 6.13 | 6.32 | 2.43 | 6.85 | 5.44 | 3.41 | 5.57
